High-throughput results as filed in PubChem BioAssay.
CYP2C9 inh = blockers of cytochrome P450 2C9 activity – biochemical, luminescence, ADME assay, primary screen; 20% of 96,000 active; AID 777, 2007; inhibition, % at 5 µM; P11712; CYP2C9 Supersomes, luciferin-H conversion;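 active means blocking of liver enzyme CYP2C9 beyond about 50% at 5 µM, limit read from the data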
Target sequence (P11712 whole entry, looked up): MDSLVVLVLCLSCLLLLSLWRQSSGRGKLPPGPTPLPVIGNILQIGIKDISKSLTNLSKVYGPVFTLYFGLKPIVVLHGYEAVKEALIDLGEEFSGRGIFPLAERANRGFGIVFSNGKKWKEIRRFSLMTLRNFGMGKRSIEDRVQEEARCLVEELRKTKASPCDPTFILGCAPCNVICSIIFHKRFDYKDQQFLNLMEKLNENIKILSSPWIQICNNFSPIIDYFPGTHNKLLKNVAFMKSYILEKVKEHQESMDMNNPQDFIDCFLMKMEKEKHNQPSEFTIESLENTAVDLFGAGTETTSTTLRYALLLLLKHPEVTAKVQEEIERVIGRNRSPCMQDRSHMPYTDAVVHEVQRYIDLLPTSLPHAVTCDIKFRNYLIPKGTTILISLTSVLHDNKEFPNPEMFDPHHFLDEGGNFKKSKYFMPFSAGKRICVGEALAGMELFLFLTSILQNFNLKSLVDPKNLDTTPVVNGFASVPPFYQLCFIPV
CYP2C19 activ = human CYP2C19 activators, primary screen, biochemical, luminescence; Cytochrome P450 2C19 (Homo sapiens), P33261; recombinant CYP2C19, luciferin-H EGE luminescence; hits give high values; 0 = fully inhibited enzyme, 1 = untreated enzyme; activation factor at 5 µM; 96,000 tested, under 10 active; AID 1025, 2008;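 active means activation factor of at least 2 at 5 µM in the primary screen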;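 further: 0 = wells with 2.5 mM tranylcypromine and 1 = vehicle-only wells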
CYP2C9 act = human CYP2C9 activators, primary screen, biochemical, luminescence; AID 1024, 2008; 1.4% of 96,000 active; Cytochrome P450 2C9 (Homo sapiens), P11712; activation factor at 5 µM; recombinant CYP2C9, luciferin-H conversion; hits give high values; factor 1 = untreated enzyme, 0 = blocked;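 active means activation factor of 2 or more for CYP2C9 at a 5 µM dose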;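 further: 0 = sulfaphenazole-blocked wells and 1 = vehicle-only wells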
cytoskel mod = modifiers of F-actin cytoskeleton organization, primary screen, imaging, HUVEC, phalloidin staining, high-content imaging. AID 836, 2007. inhibition, % at 2 µM. 0.18% of 91,000 active. HUVEC TNFa F-actin phalloidin imaging;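 active means inhibition above the batch mean plus 3 SD and confirmed as a hit by visual image inspection, cut at about 30% in these data, passing the limit was not always enough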
E-sel TNF inh = E-selectin induction blockers in HUVEC – imaging, immunofluorescence, high content, primary screen; HUVEC TNFa-induced E-selectin immunofluorescence; inhibition, % at 2 µM; 0.71% of 120,000 active; AID 1246, 2008;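 active means inhibition above the batch mean plus 3 SD, and confirmed as a hit on visual image review, cut at about 43% in these data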;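 further: 0% = TNF-stimulated DMSO wells and 100% = unstimulated control wells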
CYP2C19 inhib = blockers of cytochrome P450 2C19 activity – biochemical, luminescence, ADME assay, primary screen; inhibition, % at 5 µM; CYP2C19 Supersomes, luciferin-H EGE luminescence, 30 min; P33261; 21% of 96,000 active;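 active means CYP2C19 inhibition above a set limit at 5 µM in the primary screen, cut at about 50% in these data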;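 further: plate controls were negative control wells for no effect and 2.5 mM tranylcypromine positive control for full effect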
Active calls of the source: *. Only some compounds are listed: those with a hit (about 22% of all), similar ones and a draw of the others.

How did O=C(c1ccncc1)N1CCN(c2cccc(C(F)(F)F)c2)CC1 do in these assays?
CYP2C9 inh: 92*; CYP2C19 activ: 0; CYP2C9 act: 0.1; cytoskel mod: 9; E-sel TNF inh: 31; CYP2C19 inhib: 100*

How did Cc1ccc(-n2nnc3c(=O)n(CC(=O)NCc4ccco4)cnc32)cc1 do in these assays?
CYP2C9 inh: -113; CYP2C19 activ: 0.8; CYP2C9 act: 2.1*; cytoskel mod: -3; E-sel TNF inh: -30; CYP2C19 inhib: 17

How did O=C(C(=O)N1CCN(c2ccc(F)cc2)CC1)c1c[nH]c2ccccc12 do in these assays?
E-sel TNF inh: -60

Results for CCCS(=O)(=O)n1nc(-c2ccc(OC)cc2)cc1N ?
CYP2C9 inh: 87*; CYP2C19 activ: 0.1; CYP2C9 act: 0.1; cytoskel mod: -6; CYP2C19 inhib: 94*

How did CN(C)c1ccc(/C=C/c2cc[n+]([O-])cc2)cc1 do in these assays?
CYP2C9 inh: 54*; CYP2C19 activ: 0.1; CYP2C9 act: 0.5; cytoskel mod: 25; E-sel TNF inh: 3; CYP2C19 inhib: 92*

Results for CCCCC(C(=O)NC(=O)NCc1ccccc1)N1C(=O)c2ccccc2C1=O (stereo not given) ?
CYP2C9 inh: 31; CYP2C19 activ: 0.7; CYP2C9 act: 0.7; cytoskel mod: -4; E-sel TNF inh: 7; CYP2C19 inhib: 26

Results for O=C(CCCCCN1C(=O)c2ccccc2C1=O)NCCc1nc2ccccc2[nH]1 ?
CYP2C9 inh: 91*; CYP2C19 activ: 0.1; CYP2C9 act: 0.1; cytoskel mod: 9; E-sel TNF inh: -5; CYP2C19 inhib: 95*

What do the screens show for `N#CC(C#N)=Cc1cc2ccccc2nc1N1CCCCC1`?
E-sel TNF inh: -15

Results for Cc1ccccc1C(=O)NNC(=O)Cc1ccccc1 ?
CYP2C9 inh: 7; CYP2C19 activ: 1.1; CYP2C9 act: 0.9; cytoskel mod: -9; E-sel TNF inh: -19; CYP2C19 inhib: -8

Results for COc1cc(NC(=O)COC(=O)[C@@H]2CCCN2S(=O)(=O)c2ccc(Cl)cc2)cc(OC)c1OC ?
CYP2C9 inh: 72*; CYP2C19 activ: 0.8; CYP2C9 act: 0.3; cytoskel mod: 6; E-sel TNF inh: -26; CYP2C19 inhib: 22

How did COc1ccccc1-c1nnc(SCC(=O)NC2CCS(=O)(=O)C2)n1N (stereo not given) do in these assays?
E-sel TNF inh: -23

Results for COc1ccc(S(=O)(=O)N(C)C)cc1NC(=O)Cc1cccs1 ?
E-sel TNF inh: -3

What do the screens show for `Cn1c(NCc2cccs2)nc2ccccc21`?
CYP2C9 inh: 3; CYP2C19 activ: 0.5; CYP2C9 act: 1; cytoskel mod: 21; E-sel TNF inh: -2; CYP2C19 inhib: 52*

How did Cc1ccc2cc(CN(CCCO)S(=O)(=O)c3cccc4nsnc34)c(=O)[nH]c2c1 do in these assays?
CYP2C9 inh: 100*; CYP2C19 activ: 1; CYP2C9 act: 0; cytoskel mod: -7; E-sel TNF inh: 11; CYP2C19 inhib: 1

What do the screens show for `O=C(CN1C(=O)c2cccc3cccc(c23)C1=O)N1CCN(c2ccccn2)CC1`?
E-sel TNF inh: -4

Results for COc1ccc2c(c1)c(=O)oc1cc3occ(C(C)(C)C)c3cc12 ?
CYP2C9 inh: 5; CYP2C19 activ: 0.9; CYP2C9 act: 1; cytoskel mod: 12; E-sel TNF inh: 18; CYP2C19 inhib: 10

Results for COC(=O)c1ccc(CSc2nc3ccccc3c(=O)n2CC(C)C)o1 ?
CYP2C9 inh: 57*; CYP2C19 activ: 0.6; CYP2C9 act: 0.4; cytoskel mod: 16; E-sel TNF inh: -41; CYP2C19 inhib: 38

Results for Cc1ccc(C(=O)N/C(=C/c2cccs2)C(=O)NCCc2c[nH]c3ccccc23)cc1 ?
E-sel TNF inh: 6

How did Cc1nnc(NC(=O)c2ccncc2)s1 do in these assays?
CYP2C9 inh: 14; CYP2C19 activ: 1.1; CYP2C9 act: 0.9; cytoskel mod: -5; CYP2C19 inhib: -5

What do the screens show for `Cc1occc1C(=O)Nc1ccc(S(N)(=O)=O)cc1`?
E-sel TNF inh: -7

Results for CCOC(=O)c1nnn(CC(=O)Nc2cc(F)ccc2F)c1C(=O)OCC ?
CYP2C9 inh: 44; CYP2C19 activ: 0.3; CYP2C9 act: 0.6; cytoskel mod: -1; E-sel TNF inh: 13; CYP2C19 inhib: 68*

How did CCCn1nnnc1-c1cc(Cl)cc(Cl)c1 do in these assays?
CYP2C9 inh: -6; CYP2C19 activ: 0.8; CYP2C9 act: 1.1; cytoskel mod: -14; E-sel TNF inh: 3; CYP2C19 inhib: 15

How did Cc1cc2cc(C(c3nnnn3Cc3ccco3)N3CCCCC3)c(=O)[nH]c2cc1C (stereo not given) do in these assays?
CYP2C9 inh: 1; CYP2C19 activ: 1; CYP2C9 act: 1; cytoskel mod: -3; CYP2C19 inhib: -2

Results for NC(=O)c1ccsc1NC(=O)c1cc(=O)c2ccccc2o1 ?
E-sel TNF inh: -4

Results for COc1ccc(OC)c(CNC(=O)C2CCN(S(=O)(=O)N3CCCC3)CC2)c1 ?
CYP2C9 inh: -20; CYP2C19 activ: 1; CYP2C9 act: 1.2; cytoskel mod: 18; E-sel TNF inh: 10; CYP2C19 inhib: 2

How did CCOC(=O)c1c(-c2ccccc2)[nH]c2ccc(O)cc12 do in these assays?
CYP2C9 inh: 35; CYP2C19 activ: 0.9; CYP2C9 act: 0.7; cytoskel mod: -6; E-sel TNF inh: -11; CYP2C19 inhib: 14

How did O=C(CN(Cc1ccco1)C(=O)c1cc(=O)[nH]c2ccccc12)Nc1ccccc1Br do in these assays?
cytoskel mod: -8; E-sel TNF inh: 5

Results for Cc1ccc(N(C(C)C(=O)Nc2ccc(S(=O)(=O)N3CCOCC3)cc2)S(C)(=O)=O)cc1C (stereo not given) ?
CYP2C9 inh: 89*; CYP2C19 activ: 0.6; CYP2C9 act: 0.1; cytoskel mod: 13; E-sel TNF inh: -5; CYP2C19 inhib: 36

How did COc1cccc(CN(C)CC(=O)NCc2ccccc2Cl)c1 do in these assays?
E-sel TNF inh: 16

How did Cc1c(N=Cc2c(O)n(Cc3ccco3)c(=O)c3ccccc23)c(=O)n(-c2ccccc2)n1C do in these assays?
CYP2C9 inh: 81*; CYP2C19 activ: 0.4; CYP2C9 act: 0.2; cytoskel mod: 6; E-sel TNF inh: -10; CYP2C19 inhib: 56*

Results for Cc1ccc2c(C(=O)CN3CCN(C4CCCCC4)CC3)c(C)[nH]c2c1 ?
CYP2C9 inh: -32; CYP2C19 activ: 1.1; CYP2C9 act: 1.3; cytoskel mod: -17; E-sel TNF inh: -1; CYP2C19 inhib: -12
